Values joined by “and” are separate entries in the source; they are usually repeats but may differ in a detail not shown here. Equal entries are not always repeated. In all, about 5,500 compounds went through this assay and about 2,000 (36%) were called active. Inconclusive results (about 18%) are left out. Cut-off read from the data, not from the text of the source: active = normalized growth mostly below about 0.91 (no sharp cut-off); inconclusive = no clear call, values can overlap the other calls; inactive = mostly above about 0.92. The list shows a part of the results.
Test: chemical genetic growth profiling, strain panel (AID 1159580);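 note: tested at 20 µM; growth read once vehicle control cultures reached saturation at 30 °C; 1 = growth at the plate median or of vehicle wells; lower values mean less growth of the strain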
Settings: S. cerevisiae deletion strains, growth OD

Measured: normalized growth

CCC(C)C(NC)C(=O)O (centres undefined)
inactive: locus YAL013W, strain DEP1, hits give low values 1.02 | locus YAL021C, strain ccr4, hits give low values 1.03 | locus YAL026C, strain drs2, hits give low values 1.02 | locus YAL030W, strain snc1, hits give low values 1.01 | locus YBL061C, strain skt5, hits give low values 1.03 | locus YBR009C, strain hhf1, hits give low values 1.02 | locus YBR021W, strain FUR4, hits give low values 1.01 | locus YBR023C, strain chs3, hits give low values 1.02 | locus YBR171W, strain sec66, hits give low values 1.05 | locus YBR229C, strain ROT2, hits give low values 0.947 | locus YBR231C, strain swc5, hits give low values 1.01 | locus YBR279W, strain paf1, hits give low values 1.01 | locus YCL011C, strain gbp2, hits give low values 1.02 | locus YCL016C, strain dcc1, hits give low values 1.03 | locus YCL029C, strain bik1, hits give low values 0.982 | locus YCL061C, strain MRC1, hits give low values 1.03 | locus YCL069W, strain vba3, hits give low values 1.02 | locus YCR088W, strain abp1, hits give low values 1 | locus YDL005C, strain med2, hits give low values 1.02 | locus YDL035C, strain GPR1, hits give low values 0.981 | locus YDL040C, strain nat1, hits give low values 1.01 | locus YDL074C, strain BRE1, hits give low values 1.01 | locus YDL101C, strain DUN1, hits give low values 0.983 | locus YDL134C, strain PPH21, hits give low values 0.984 | locus YDL185W, strain tfp1, hits give low values 0.986 | locus YDL192W, strain arf1, hits give low values 1 | locus YDR001C, strain nth1, hits give low values 1.02 | locus YDR069C, strain doa4, hits give low values 1.02 | locus YDR101C, strain arx1, hits give low values 1 | locus YDR137W, strain rgp1, hits give low values 1.06 | locus YDR159W, strain sac3, hits give low values 1.02 | locus YDR162C, strain NBP2, hits give low values 0.966 | locus YDR195W, strain ref2 0.985 | locus YDR297W, strain sur2, hits give low values 1.01 | locus YDR318W, strain mcm21, hits give low values 0.985 | locus YDR334W, strain swr1, hits give low values 1.02 | locus YDR335W, strain msn5, hits give low values 1.01 | locus YDR388W, hits give low values 0.994 | locus YDR392W, strain spt3, hits give low values 0.986 | locus YDR502C, strain sam2, hits give low values 0.997 | locus YEL003W, strain gim4, hits give low values 1.01 | locus YEL037C, strain rad23, hits give low values 1.02 | locus YEL061C, strain CIN8 (second series), hits give low values 1.02 | locus YEL061C, strain CIN8, hits give low values 0.983 | locus YER015W, strain faa2, hits give low values 1.02 | locus YER016W, strain bim1, hits give low values 1.01 | locus YER110C, hits give low values 0.979 | locus YER111C, strain swi4, hits give low values 1.03 | locus YER155C, strain BEM2 (second series), hits give low values 1.01 | locus YER155C, strain BEM2, hits give low values 1 | locus YER167W, strain BCK2, hits give low values 0.975 | locus YFR010W, strain ubp6, hits give low values 1.03 | locus YGL078C, strain dbp3, hits give low values 0.999 | locus YGL086W, strain mad1, hits give low values 1.01 | locus YGL167C, strain pmr1, hits give low values 1.02 | locus YGL173C, strain kem1, hits give low values 1.03 | locus YGL227W, strain vid30, hits give low values 1.02 | locus YGL240W, strain doc1, hits give low values 1.01 | locus YGL248W, strain PDE1, hits give low values 0.982 | locus YGL253W, strain hxk2, hits give low values 1.02 | locus YGR135W, strain pre9, hits give low values 0.99 | locus YGR252W, strain gcn5, hits give low values 0.986 | locus YHR013C, strain ard1, hits give low values 1.03 | locus YHR027C, strain rpn1, hits give low values 1.03 | locus YHR030C, strain SLT2, hits give low values 0.985 and 1.06 | locus YHR079C, strain IRE1 (second series), hits give low values 0.991 | locus YHR079C, strain IRE1, hits give low values 1.09 | locus YHR094C, strain hxt1, hits give low values 0.977 | locus YHR129C, strain ARP1, hits give low values 0.99 | locus YHR142W, strain chs7, hits give low values 1.02 | locus YHR200W, strain rpn10, hits give low values 0.986 | locus YIL066C, strain RNR3, hits give low values 0.944 | locus YIL073C, strain SPO22, hits give low values 0.972 | locus YIL125W, strain kgd1, hits give low values 0.982 | locus YIR030C, strain dcg1, hits give low values 0.99 | locus YJL092W, strain hpr5, hits give low values 1.03 | locus YJL095W, strain BCK1 (second series), hits give low values 1.01 | locus YJL095W, strain BCK1, hits give low values 1.05 | locus YJL115W, strain asf1, hits give low values 1.03 | locus YJL129C, strain trk1, hits give low values 1.05 | locus YJL134W, strain LCB3, hits give low values 0.967 | locus YJL154C, strain vps35, hits give low values 1.01 | locus YJL164C, strain tpk1, hits give low values 1.03 | locus YJL166W, strain qcr8, hits give low values 1.02 | locus YJL168C, strain set2, hits give low values 0.993 | locus YJL187C, strain SWE1 (second series), hits give low values 1 | locus YJL187C, strain SWE1, hits give low values 1.01 | locus YJR043C, strain POL32, hits give low values 0.969 | locus YJR066W, strain TOR1, hits give low values 1 | locus YKL009W, strain mrt4, hits give low values 1.01 | locus YKL068W, hits give low values 0.973 | locus YKL085W, strain MDH1 (second series), hits give low values 0.979 | locus YKL085W, strain MDH1, hits give low values 0.979 | locus YKL160W, strain elf1, hits give low values 1.02 | locus YKL190W, strain CNB1, hits give low values 1 | locus YKR001C, strain vps1, hits give low values 1 | locus YKR026C, strain gcn3, hits give low values 1.02 | locus YKR091W, strain srl3, hits give low values 1 | locus YLL001W, strain dnm1, hits give low values 1.03 | locus YLL026W, hits give low values 1.01 | locus YLL041C, strain sdh2, hits give low values 1.02 | locus YLR027C, strain aat2, hits give low values 1.02 | locus YLR039C, strain RIC1, hits give low values 0.995 | locus YLR058C, strain SHM2, hits give low values 0.935 | locus YLR102C, strain apc9, hits give low values 0.985 | locus YLR113W, strain HOG1, hits give low values 1.09 | locus YLR221C, strain rsa3, hits give low values 1.03 | locus YLR258W, strain gsy2, hits give low values 1.01 | locus YLR262C, strain YPT6 (second series), hits give low values 1.05 | locus YLR262C, strain YPT6, hits give low values 0.989 | locus YLR268W, strain sec22, hits give low values 1.03 | locus YLR320W, strain mms22, hits give low values 1.03 | locus YLR330W, strain CHS5, hits give low values 0.987 | locus YLR342W, strain FKS1 (second series), hits give low values 0.977 | locus YLR342W, strain FKS1, hits give low values 1.01 | locus YLR357W, strain rsc2, hits give low values 1.02 | locus YLR370C, strain arc18, hits give low values 1.03 | locus YLR371W, strain rom2, hits give low values 0.982 | locus YLR384C, strain iki3, hits give low values 1.01 | locus YLR418C, strain cdc73, hits give low values 0.971 | locus YML016C, strain PPZ1, hits give low values 0.992 | locus YML032C, strain rad52, hits give low values 0.963 | locus YML120C, strain ndi1, hits give low values 1.01 | locus YML124C, strain tub3, hits give low values 0.997 | locus YMR058W, strain fet3, hits give low values 1.03 | locus YMR078C, strain ctf18, hits give low values 0.985 | locus YMR125W, strain sto1, hits give low values 1.01 | locus YMR129W, hits give low values 1.02 | locus YMR205C, strain PFK2, hits give low values 1.03 | locus YMR223W, strain ubp8, hits give low values 0.991 | locus YMR231W, strain pep5, hits give low values 1.01 | locus YMR307W, strain GAS1, hits give low values 1.02 | locus YNL067W, strain RPL9B, hits give low values 1.03 | locus YNL071W, strain lat1, hits give low values 1.02 | locus YNL128W, strain TEP1, hits give low values 0.986 | locus YNL183C, strain NPR1, hits give low values 0.998 | locus YNL209W, strain ssb2, hits give low values 1.01 | locus YNL233W, strain BNI4, hits give low values 1.04 | locus YNL248C, strain rpa49, hits give low values 1.02 | locus YNL250W, strain rad50, hits give low values 0.962 | locus YNL271C, strain bni1, hits give low values 0.992 | locus YNL298W, strain CLA4, hits give low values 0.988 | locus YNL307C, strain MCK1, hits give low values 0.988 | locus YNL322C, strain KRE1 (second series), hits give low values 1.02 | locus YNR049C, strain mso1, hits give low values 1.02 | locus YNR052C, strain pop2, hits give low values 1.01 | locus YOL012C, strain htz1 0.872 | locus YOL147C, strain pex11, hits give low values 0.976 | locus YOR001W, strain rrp6, hits give low values 1.02 | locus YOR061W, strain CKA2, hits give low values 0.961 | locus YOR069W, strain VPS5, hits give low values 0.984 | locus YOR070C, strain gyp1, hits give low values 1.03 | locus YOR080W, strain dia2, hits give low values 1.02 | locus YOR083W, strain WHI5, hits give low values 1.02 | locus YOR106W, strain vam3, hits give low values 1.02 | locus YOR136W, strain idh2, hits give low values 0.994 | locus YOR144C, strain elg1, hits give low values 0.993 | locus YOR184W, strain ser1, hits give low values 0.989 | locus YOR231W, strain MKK1, hits give low values 1.08 | locus YOR265W, strain rbl2, hits give low values 1.01 | locus YOR270C, strain vph1, hits give low values 1.05 | locus YOR290C, strain snf2, hits give low values 1.02 | locus YOR316C, strain cot1, hits give low values 0.993 | locus YPL051W, strain arl3, hits give low values 1.04 | locus YPL078C, strain atp4, hits give low values 1.02 | locus YPL106C, strain sse1, hits give low values 1.01 | locus YPL240C, strain hsp82, hits give low values 1 | locus YPL241C, strain CIN2, hits give low values 0.98 | locus YPL256C, strain CLN2, hits give low values 1.09 | locus YPR119W, strain clb2, hits give low values 0.991 | locus YPR141C, strain kar3, hits give low values 0.978 | locus YPR163C, strain tif3, hits give low values 0.985 | locus YPR167C, strain met16, hits give low values 0.989 | strain wtn01, hits give low values 1.01

— PubChem BioAssay AID1159580 (chemical genetic matrix, 2015)
